Each structure is given as a SMILES string. A number with no mark means an inactive call. Records with an inconclusive call do not appear. Activity calls are given as the source filed them. Unless noted, the call rests on the fitted dose curve.

Experiment [1] in a line: Nuclear factor erythroid 2-related factor 2/antioxidant responsive element (Nrf2/ARE) small molecule agonists: qHTS cell viability counter screen in human keratinocytes (AID 1919968; active means well fitted curve in the direction sought with a large enough effect in the repeat runs; an effect the other way counts as inactive or inconclusive; further: nearly all actives have a fitted effect of over 55% in size). An outline of the steps: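 Cells of the KeratinoSens line were plated at 1,500 per well and left for 5 h before compound transfer from DMSO stocks. After a 23 h incubation (37 C, 5% CO2), CellTiter-Fluor was added. Signal was taken as fluorescence intensity 1 h later.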
On the technique in general: Quantitative high-throughput screening tests each substance at several concentrations.

Experiment [2] is described as follows: Nuclear factor erythroid 2-related factor 2/antioxidant responsive element (Nrf2/ARE) small molecule agonists: luciferase reporter gene qHTS assay in human keratinocytes (AID 1919969; further: nearly all actives have a fitted effect of over 35% in size; further: potency means the concentration at half of the fitted maximal effect). (In general: A reporter such as luciferase makes a cellular process visible.)
Experiment [3] addresses Gonadotropin-releasing hormone receptor (Homo sapiens) (UniProt P30968). The experiment can be described thus: Human gonadotropin-releasing hormone receptor (GnRHR) small molecule agonists, calcium flux assay in GnRHR-HEK293 cells (AID 1920063). Further: nearly all actives have a fitted effect of over 35% in size. An outline of the steps: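 Compounds dissolved in DMSO are pin-transferred onto dye-loaded GnRHR-HEK293 cells, which were seeded 18 h before at 37 C/5% CO2. Calcium signal is read as fluorescence intensity at 1 s intervals for 3 min.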
(A change in cytosolic calcium serves as a functional read-out for many receptors and channels.)

The target of experiment [4] is KiSS-1 receptor (Homo sapiens) (UniProt Q969F8). Briefly: Human kisspeptin (KISS1R) small molecule agonists, calcium flux assay in KISS1R-HEK293 cells (AID 1920064; active means well fitted curve in the direction sought with a large enough effect in the repeat runs; an effect the other way counts as inactive or inconclusive). The gist of the method:
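Cell line: HEK293, stable human KISS1R. Dye loading 1 h at 37 C after 18 h culture. Read: kinetic fluorescence, 480/540 nm, 3 min at 1 s intervals.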

Experiment [5] is described as follows: G protein-coupled receptor (GPCR) small molecule agonists, calcium flux assay: HEK293 wild type cell line counter screen (AID 1920065). The gist of the method:
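Tox21 10K compounds, 15 concentrations each in triplicate, pin-transferred in DMSO onto dye-loaded cells; kinetic read at 480/540 nm for 3 min, 1 s intervals.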

Experiment [6] in a line: p53 small molecule agonists, cell-based qHTS assay with human liver microsomes (AID 1963577).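 Further: p53 response element beta-lactamase reporter cells with liver microsomes plus NADPH.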 An outline of the steps: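 Steps: plate p53RE-bla cells, incubate 5 h at 37 C; add compound in DMSO; add microsomes (0.5 mg/mL final) and NADPH (0.5 mg/mL final); incubate 16 h at 37 C; add LiveBLAzer, 2 h RT; read fluorescence.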
A short description of experiment [7]: p53 small molecule agonists, cell-based qHTS assay with rat liver microsomes (AID 1963578). The gist of the method:
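Metabolic activation is supplied by rat liver microsomes with NADPH (each 0.5 mg/mL final). p53RE-bla cells incubate with compound 16 h at 37 C; reporter activity is measured by LiveBLAzer fluorescence.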

A short description of experiment [8]: p53 small molecule agonists, cell-based qHTS assay with human liver microsomes: qHTS cell viability counter screen (AID 1963579). Further: nearly all actives have a fitted effect of over 45% in size. The gist of the method:
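After the 460/530 nm beta-lactamase read, CellTiter-Glo was added to the same wells and luminescence measured after 30 min at room temperature, giving viability of p53RE-bla cells treated 16 h with compounds plus microsomes and NADPH.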

Experiment [9] in a line: p53 small molecule agonists, cell-based qHTS assay with rat liver microsomes: qHTS cell viability counter screen (AID 1963580). Further: nearly all actives have a fitted effect of over 45% in size. The gist of the method:
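Counter screen for cytotoxicity under metabolic activation: rat liver microsomes and NADPH, 0.5 mg/mL final each, added with compounds to p53RE-bla HCT-116 cells; 16 h at 37 C, then ATP luminescence read.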

Experiment [10] in a line: p53 small molecule agonists, cell-based qHTS assay: qHTS cell viability counter screen (AID 1963581). Further: nearly all actives have a fitted effect of over 45% in size. An outline of the steps: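 ATP content measured by luminescence in HCT-116 p53RE-bla cells treated 16 h at 37 C, same wells as the reporter screen.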
The nature of experiment [11]: p53 small molecule agonists, cell-based qHTS assay (AID 1963582; active means well fitted activation curve with a large enough effect in the signal ratio in the repeat runs, not every such curve was filed as active; the % refers to the signal ratio). An outline of the steps: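 16 h compound exposure (37 C) of p53 response element–bla cells, preceded by 5 h recovery at 37 C/5% CO2; read-out via LiveBLAzer B/G FRET substrate, 2 h RT, fluorescence intensity.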
The target in experiment [12] is 5-hydroxytryptamine receptor 2A (Homo sapiens) (UniProt P28223). Briefly: 5-hydroxytryptamine receptor 2A (HTR2A) small molecule agonists, cell-based qHTS assay (AID 1963587). Further: nearly all actives have a fitted effect of over 30% in size. An outline of the steps: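 HTR2A-CHO cells, plated 18 h at 37 C/5% CO2, dye-loaded 1 h at 37 C; compounds in DMSO added by pin tool (agonist mode). Intracellular calcium flux read as kinetic fluorescence on FDSS over 2 min at 1 s intervals.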

The target of experiment [13] is Muscarinic acetylcholine receptor M1 (Homo sapiens) (UniProt P11229). Briefly: Cholinergic receptor muscarinic 1 (CHRM1) small molecule antagonists, cell-based qHTS assay (AID 1963588). Further: nearly all actives have a fitted effect of over 40% in size. An outline of the steps:
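Compounds were tested at 15 concentrations in three independent runs. Dye-loaded CHRM1-CHO cells were exposed 5 min at room temperature before stimulation by acetylcholine added at 50nM. Intracellular calcium was read kinetically on FDSS for 3 min.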

Experiment [14] has the same target. Briefly: Cholinergic receptor muscarinic 1 (CHRM1) small molecule agonists, cell-based qHTS assay (AID 1963589). Further: nearly all actives have a fitted effect of over 35% in size. An outline of the steps:
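Homogeneous fluorescence calcium flux, agonist mode. Human M1-expressing CHO cells; compound dosed at 15 concentrations, three independent runs; signal sampled every 1 sec.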

Experiment [15] is described as follows: cAMP Responsive Elements (CRE) small molecule agonists, cell-based qHTS assay (AID 1963590). The gist of the method:
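HEK 293T cells stably bearing CRE-bla were plated at 2,000 cells per well and rested 18 h. Compounds, positive controls or DMSO were added for 3 h at 37 C. LiveBLAzer B/G substrate was then loaded for 2 h at room temperature.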

Experiment [16] can be described thus: cAMP Responsive Elements (CRE) small molecule antagonists, cell-based qHTS assay (AID 1963591; active means well fitted inhibition curve with a large enough effect in the signal ratio in the repeat runs, not every such curve was filed as active; the % refers to the signal ratio). An outline of the steps: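 First, CRE-bla HEK293T cells settled 18 h at 37 C. Next, compound and 0.25 uM final NKH477 were applied for 3 h. Last, LiveBLAzer B/G substrate was loaded for 2 h at room temperature.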
The target of experiment [17] is Beta-2 adrenergic receptor (Homo sapiens) (UniProt P07550). Briefly: Adrenergic beta2 receptor (ADRB2) small molecule antagonists, cell-based qHTS assay (AID 1963592). Further: series mostly up to about 92 µM; nearly all actives have a fitted effect of over 50% in size. The gist of the method:
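Assay format: CHO-ADRB2 cells, 18-20hr seeding at 37C/5% CO2, then compound plus 1nM isoproterenol agonist mix for 0.5hr RT. Homogeneous time-resolved fluorescence cAMP detection after 1hr, expressed as 665/615 nm ratio.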

For experiment [18], the target named is D(2) dopamine receptor (Homo sapiens) (UniProt P14416). The experiment can be described thus: Dopamine D2 receptor (DRD2) small molecule agonists, cell-based qHTS assay (AID 1963594). Further: nearly all actives have a fitted effect of over 35% in size. Further: potency means the concentration at half of the fitted maximal effect. The gist of the method: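 HEK293 cells stably expressing DRD2 were cultured 24 h at 37 C, then given Ro20-1724 (0.1 mM final) and compounds for 10 min at room temperature. NKH477 (200nM) was then added for 30 min. cAMP was read by HTRF.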

The target is the same in experiment [19]. Briefly: Dopamine D2 receptor (DRD2) small molecule antagonists, cell-based qHTS assay (AID 1963595; active means well fitted inhibition curve with a large enough effect in the signal ratio in the repeat runs, with a control signal flat; the % refers to the signal ratio). The gist of the method:
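In this cell-based antagonist screen, compounds act for 10 min at room temperature before a 30 min challenge with 12 nM quinpirole and 200 nM NKH477. cAMP is quantified by HTRF competition in DRD2-HEK293 cells containing 0.1 mM Ro20-1724.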

In experiment [20] the target is Beta-2 adrenergic receptor (Homo sapiens) (UniProt P07550). Briefly: Adrenergic beta2 receptor (ADRB2) small molecule agonists, cell-based qHTS assay (AID 1963593).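 Further: CHO cells stably overexpressing human ADRB2.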 The gist of the method: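 CHO cells stably over-expressing ADRB2 were plated overnight at 37C, then dosed with compounds plus a stimulation mix containing 100uM IBMX and 25uM Ro-20-1724 for 0.5hr at room temperature. cAMP was measured by HTRF competition, 1hr.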
On the % scale 0 is the no-effect control and ±100 the full control effect.

Sequence of KiSS-1 receptor (Homo sapiens) (Q969F8 whole entry, looked up): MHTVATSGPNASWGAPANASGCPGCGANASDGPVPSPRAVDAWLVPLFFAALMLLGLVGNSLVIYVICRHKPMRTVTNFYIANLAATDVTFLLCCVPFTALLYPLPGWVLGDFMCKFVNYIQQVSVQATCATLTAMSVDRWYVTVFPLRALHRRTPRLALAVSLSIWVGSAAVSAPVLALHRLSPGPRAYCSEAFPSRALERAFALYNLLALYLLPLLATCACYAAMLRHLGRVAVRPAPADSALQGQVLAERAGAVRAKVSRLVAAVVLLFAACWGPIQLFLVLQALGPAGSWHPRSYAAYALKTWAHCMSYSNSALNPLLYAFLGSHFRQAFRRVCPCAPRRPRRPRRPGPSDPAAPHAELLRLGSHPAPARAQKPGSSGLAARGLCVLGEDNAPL
Sequence of D(2) dopamine receptor (Homo sapiens) (P14416 whole entry, looked up): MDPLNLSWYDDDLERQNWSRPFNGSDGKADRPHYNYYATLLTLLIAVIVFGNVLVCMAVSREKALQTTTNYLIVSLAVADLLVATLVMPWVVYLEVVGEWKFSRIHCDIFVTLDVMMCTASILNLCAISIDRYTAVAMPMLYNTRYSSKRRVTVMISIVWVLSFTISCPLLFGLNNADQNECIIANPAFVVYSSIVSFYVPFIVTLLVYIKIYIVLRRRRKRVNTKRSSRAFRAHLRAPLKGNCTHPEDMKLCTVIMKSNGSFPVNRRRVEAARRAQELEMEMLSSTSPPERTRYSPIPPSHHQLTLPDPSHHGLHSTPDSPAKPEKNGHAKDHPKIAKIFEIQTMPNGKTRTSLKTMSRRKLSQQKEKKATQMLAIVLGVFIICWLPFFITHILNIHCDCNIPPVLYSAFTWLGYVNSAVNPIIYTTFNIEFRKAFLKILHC
Sequence of Muscarinic acetylcholine receptor M1 (Homo sapiens) (P11229 whole entry, looked up): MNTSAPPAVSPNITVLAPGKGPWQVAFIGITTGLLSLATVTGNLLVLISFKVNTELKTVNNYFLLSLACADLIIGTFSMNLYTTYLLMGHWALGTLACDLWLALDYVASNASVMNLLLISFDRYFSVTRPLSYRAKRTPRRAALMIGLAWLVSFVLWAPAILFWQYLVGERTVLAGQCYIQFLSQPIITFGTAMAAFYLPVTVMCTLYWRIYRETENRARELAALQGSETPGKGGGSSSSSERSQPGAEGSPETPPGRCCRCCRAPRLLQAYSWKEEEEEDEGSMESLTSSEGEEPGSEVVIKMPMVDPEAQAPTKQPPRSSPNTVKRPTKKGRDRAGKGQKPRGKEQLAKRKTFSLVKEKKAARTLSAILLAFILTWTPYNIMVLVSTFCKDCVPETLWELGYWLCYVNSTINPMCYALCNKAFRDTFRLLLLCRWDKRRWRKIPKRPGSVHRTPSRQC
Sequence of 5-hydroxytryptamine receptor 2A (Homo sapiens) (P28223 whole entry, looked up): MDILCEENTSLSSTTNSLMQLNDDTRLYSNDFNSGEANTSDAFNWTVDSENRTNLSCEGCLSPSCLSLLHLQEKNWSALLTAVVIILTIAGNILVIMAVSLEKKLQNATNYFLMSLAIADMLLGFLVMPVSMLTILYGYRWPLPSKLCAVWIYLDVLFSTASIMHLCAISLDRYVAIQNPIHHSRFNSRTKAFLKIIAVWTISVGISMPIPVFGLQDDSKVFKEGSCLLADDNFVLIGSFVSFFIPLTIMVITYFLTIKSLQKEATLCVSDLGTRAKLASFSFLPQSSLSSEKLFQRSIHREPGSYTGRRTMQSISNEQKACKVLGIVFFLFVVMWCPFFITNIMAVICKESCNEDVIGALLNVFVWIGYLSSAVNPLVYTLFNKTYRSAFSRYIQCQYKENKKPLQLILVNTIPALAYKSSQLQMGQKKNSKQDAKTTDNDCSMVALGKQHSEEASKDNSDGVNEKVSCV
Sequence of Beta-2 adrenergic receptor (Homo sapiens) (P07550 whole entry, looked up): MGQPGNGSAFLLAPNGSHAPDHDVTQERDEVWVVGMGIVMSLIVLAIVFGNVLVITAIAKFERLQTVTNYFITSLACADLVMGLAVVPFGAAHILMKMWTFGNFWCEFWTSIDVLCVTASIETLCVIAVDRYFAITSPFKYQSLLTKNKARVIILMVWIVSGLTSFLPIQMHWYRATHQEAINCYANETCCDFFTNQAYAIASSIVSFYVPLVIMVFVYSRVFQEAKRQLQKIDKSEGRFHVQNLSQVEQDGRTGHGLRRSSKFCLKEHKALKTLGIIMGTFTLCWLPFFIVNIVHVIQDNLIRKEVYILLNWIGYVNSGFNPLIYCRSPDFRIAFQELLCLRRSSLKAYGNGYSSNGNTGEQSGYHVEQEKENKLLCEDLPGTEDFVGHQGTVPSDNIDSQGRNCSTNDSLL
Sequence of Gonadotropin-releasing hormone receptor (Homo sapiens) (P30968 whole entry, looked up): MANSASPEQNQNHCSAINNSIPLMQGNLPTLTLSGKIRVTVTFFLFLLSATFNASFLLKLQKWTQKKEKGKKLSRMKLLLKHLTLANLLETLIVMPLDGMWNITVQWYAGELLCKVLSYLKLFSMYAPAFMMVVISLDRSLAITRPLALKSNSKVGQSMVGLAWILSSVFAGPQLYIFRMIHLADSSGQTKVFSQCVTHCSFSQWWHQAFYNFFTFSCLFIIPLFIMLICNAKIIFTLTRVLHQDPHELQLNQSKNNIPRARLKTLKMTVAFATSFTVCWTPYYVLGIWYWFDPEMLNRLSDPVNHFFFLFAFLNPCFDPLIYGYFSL

Regarding `CN=C(NC#N)NCCSCc1csc(N=C(N)N)n1`, the Potency result in experiment [1], in experiment [2], in experiment [3], in experiment [6], in experiment [7] and in experiment [8] was “inactive” in each case. For the same molecule, the Potency entry in experiment [9], in [10], in experiment [11], in experiment [12], in experiment [13] and in experiment [14] was “inactive” throughout. For the same molecule, the Potency entry in experiment [15], in experiment [16], in experiment [17] and in experiment [19] was “inactive” throughout. The result in [4] and in experiment [5] was inactive. In addition, the Potency in experiment [18] is 19.9 µM (active).

In the case of `CC(C)(C)C(=O)Oc1ccc(S(=O)(=O)Nc2ccccc2C(=O)NCC(=O)O)cc1`, the Potency result in experiment [1], in [2], in [3], in experiment [6], in [7] and in experiment [8] was “inactive” each time. Moreover, the Potency result in experiment [9], in experiment [10], in experiment [11], in experiment [12], in experiment [13] and in experiment [14] was “inactive” in each case. Moreover, the Potency entry in [15], in [16], in experiment [17], in experiment [20], in experiment [18] and in [19] was “inactive” each time. The outcome in experiment [4] and in [5] was inactive.

For the molecule `Cc1cc(NS(=O)(=O)c2ccc(N)cc2)nc(C)n1`, the Potency entry in experiment [1], in experiment [2], in experiment [3], in experiment [6], in experiment [7] and in experiment [8] was “inactive” each time. For the same molecule, the Potency entry in experiment [9], in experiment [10], in experiment [11], in experiment [12], in [13] and in experiment [14] was “inactive” in each case. Besides, the Potency result in [15], in experiment [16], in [20], in [18] and in experiment [19] was “inactive” in each case. Further, the outcome in experiment [4] and in experiment [5] was inactive.

`C[C@@H](O)[C@H](N)C(=O)O`: the activity change, negative = cytotoxicity in [1] is 1.84% [at 19 µM]; in [8], 12.8% [at 13.5 µM]; in experiment [9], -1.12% [at 13.5 µM]; in [10], 3.28% [at 13.5 µM]. Moreover, the activity, positive = activation in experiment [2] is 1.15% [at 19 µM]. Besides, the activity change in experiment [3] is -1.37% [at 11.8 µM, stronger effect = higher value]. In addition, the activation in experiment [4] is -0.197% [at 15.8 µM]; in experiment [5], -0.289% [at 11.8 µM]; in [6], 1.89% [at 13.5 µM]; in [7], 3.27% [at 13.6 µM]; in [11], -0.75% [at 13.5 µM]; in experiment [12], 1.14% [at 15.9 µM]. The activation in experiment [14] was -0.0423% [at 15.8 µM]; in experiment [15], -0.0351% [at 19 µM]; in experiment [18], 17.6% [at 19 µM]. The activity, negative = inhibition in experiment [13] is -1.65% [at 12.6 µM]. Moreover, the figures for the activity change, negative = inhibition in [16], in [17] and in experiment [19] were 5.26% [at 18.9 µM], 2.52% [at 19 µM] and -2.84% [at 18.9 µM], respectively.

In the case of `CCCCCCOc1ccc(N)cc1`, the Potency result in experiment [1], in experiment [3], in experiment [6], in [7], in experiment [8] and in [9] was “inactive” in each case. The Potency entry in experiment [10], in experiment [11], in experiment [13], in [14], in experiment [15] and in experiment [16] was “inactive” throughout. Moreover, the Potency entry in experiment [17], in experiment [20], in experiment [18] and in experiment [19] was “inactive” in each case. Also, the Potency in experiment [2] is 21.7 µM (active). Moreover, the outcome in [4] and in experiment [5] was inactive.

In the case of `CCCCOC(=O)CC`, the Potency entry in experiment [1], in experiment [2], in experiment [3], in experiment [6], in experiment [7] and in [8] was “inactive” each time. Also, the Potency entry in experiment [9], in experiment [10], in experiment [11], in experiment [12], in experiment [13] and in [14] was “inactive” each time. The Potency result in experiment [17], in experiment [20] and in [19] was “inactive” throughout. Moreover, the result in experiment [4] and in [5] was inactive.

As to `Cc1c(N)cccc1[N+](=O)[O-]`, the Potency entry in experiment [1], in [3], in experiment [6], in experiment [7], in [8] and in [9] was “inactive” throughout. For the same molecule, the Potency entry in experiment [10], in experiment [11], in experiment [12], in experiment [13], in [14] and in experiment [16] was “inactive” in each case. In addition, the Potency entry in experiment [17], in [18] and in experiment [19] was “inactive” each time. Moreover, in experiment [2], the Potency was 27.8 µM (active). In addition, the result in experiment [4] and in experiment [5] was inactive.
